46 compounds from PubChem BioAssay AID686978 (National Center for Advancing Translational Sciences (NCATS), 2013) can be followed below.

In all, about 420,000 compounds went through this assay and about 64,000 (15%) were called active. Another 27% or so got no clear call; they are omitted. These entries were drawn from the full list. A number with no mark means an inactive call. The call rests on the fitted dose curve; in most records, active means well fitted inhibition curve with a large enough effect; inconclusive means small, poorly fitted or top-dose-only effect; inactive means flat fitted curve, though single readings scatter.
On the % scale 0 is the no-effect control and ±100 the full control effect; potency means the concentration at half of the fitted maximal effect.

This assay can be described thus: qHTS for Inhibitors of human tyrosyl-DNA phosphodiesterase 1 (TDP1): qHTS in cells in absence of CPT. Further: nearly all actives have a fitted effect of over 55% in size. The following applies: DT40 Tdp1-/- hTDP1 cells, no CPT, ATP luminescence, 48 h; activity change, negative = growth inhibition: at 46.2 µM (top of the series). The procedure, abridged: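 Growth of hTDP1-complemented DT40 Tdp1-knockout cells is measured by ATP luminescence after at least 48 hr compound exposure at 37 °C, with DMSO substituting for the 20 nM CPT used in the parallel screen.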
On to `COc1ccc(NC(=O)C(Br)C(C)C)cc1` (stereo unspecified), for which the “activity change, negative = growth inhibition” value is -12.5%. Take `CCOC(=O)c1cc2ccccc2n1CC(=O)c1ccccc1`: the “activity change, negative = growth inhibition” value was -24.1%. With `Cc1nnc(NCCO)c2ccccc12`, the “activity change, negative = growth inhibition” value was -3.13%. Still for that read-out and setting: to `Cn1nc(C(F)(F)F)c(-c2ccc(F)cc2)c1NC(=O)CSCC(=O)O` belongs 4.22%; to `S=C(NCc1ccco1)NCc1ccccc1Cl`, 13.1%. In the case of `O=C(O)c1ccc2c(c1)N(Cc1ccc(F)cc1)C(=O)c1ccccc1S2=O` (stereo unspecified), the Potency is 14.6 µM (active). On to `C=CCN1C(=O)C(Cc2ccc(OCC)cc2)SC1=Nc1ccc(C(=O)O)cc1` (stereo unspecified), for which the “activity change, negative = growth inhibition” value is 6.09%. On the same count and under the same terms, in the case of `CCN(CC)c1ccc(C(=O)N/N=C/c2ccc(N3CCOCC3)cc2)cc1` it was 6.01%. Still for that read-out and setting: in the case of `CC(C)CNc1ncnc2c1nnn2C` it was -1.79%. Same read-out and setting: to `NS(=O)(=O)c1ccc(NC2=CC(c3ccc(F)cc3)N(c3ccc(S(N)(=O)=O)cc3)C2=O)cc1` (stereo unspecified) belongs 15.4%.

For the compound `CCC(C)CCN1CCN=C1N(C)C` (stereo unspecified), the “activity change, negative = growth inhibition” value was -17.4%.

In the case of `Nc1c(C(=O)Nc2ccc3c(c2)OCCO3)nnn1Cc1ccccc1`, the “activity change, negative = growth inhibition” value is -27.2%.

In the case of `Cc1ccc(NC(=O)Cn2sc3ccccc3c2=O)cc1`, the Potency is 4.61 µM (active). `Cc1cc(C(F)(F)F)c(C#N)c(SCC(=O)NC2CC2)n1`: the “activity change, negative = growth inhibition” value was -5.72%.

With `COc1cc2ccccc2cc1C(=O)Nc1ccncc1`, the “activity change, negative = growth inhibition” value was -29.2%. As to `CCOc1ccc2cc(C#N)c(SCC(=O)OC)nc2c1`, the “activity change, negative = growth inhibition” value is -16.1%. In the case of `CC(C)(O)C1=C[N+](=O)CC=C1`, the “activity change, negative = growth inhibition” value was -3.03%. Same read-out and setting: in the case of `CCC(C(=O)Nc1c(C)cccc1C)n1c(-c2cc(C)cs2)nc2ccccc21` (stereo unspecified) it was -14.6%. Consider `CC(C)CN(CC(C)C)C(=O)CN1c2cccc3cccc(c23)S1(=O)=O`, for which the “activity change, negative = growth inhibition” value is 6.03%. Still for that read-out and setting: to `CCN(CC)CCNS(=O)(=O)c1ccc(/C=C/C(=O)O)cc1` belongs -7.55%. With `CN1CCN(C(=O)c2ccc(-c3ccc(Br)cc3)o2)CC1`, the “activity change, negative = growth inhibition” value was -18.3%. Same read-out and setting: to `COC(=O)c1ccc(/C=N/NC(=O)C(=O)N2CCCCCC2)cc1` belongs -15.6%. Same read-out and setting: in the case of `Cc1nn(CC(=O)N/N=C/c2ccc(F)cc2)c(C)c1[N+](=O)[O-]` it was 4.7%; in that of `CSc1cccc(NC(=O)CSc2ccccc2)c1`, -17.1%.

With `COc1ccc(N2CCN(CCNC(=O)CCN3C(=O)COc4ccccc43)CC2)cc1`, the “activity change, negative = growth inhibition” value is -12.1%.

Turning to `COc1cc(CCC(=O)Nc2ccncc2Cl)cc(OC)c1OC`, the “activity change, negative = growth inhibition” value was -14.5%. For the compound `CCCS(=O)(=O)N1CCC(C(=O)NCCc2ccc(OC)c(OC)c2)CC1`, the “activity change, negative = growth inhibition” value is -1.2%. Same read-out and setting: in the case of `Cc1ccc(C(=O)OC2=CC(=O)CC(C)(C)C2)cc1` it was -15.6%.

With `CC1C(=O)Nc2ccccc2N1C(=O)c1c(F)cccc1F` (stereo unspecified), the “activity change, negative = growth inhibition” value is -18.1%. On to `COc1ccc(C(=O)NCc2nnc(SCCOc3ccccc3)n2C)cc1`, for which the Potency was 29.1 µM (active). For `CCOC(=O)c1c(C)n(S(=O)(=O)c2ccc(C)cc2C)c2ccc(NS(=O)(=O)c3ccc(C)cc3C)cc12`, the Potency was 20.6 µM (active). Turning to `CC(C)OC(=O)CC(=O)CC(O)c1cccc([N+](=O)[O-])c1` (stereo unspecified), the “activity change, negative = growth inhibition” value was -12.4%. For the compound `COc1cc(/C=C2/C(=O)ON=C2C)ccc1OCc1cccc(F)c1`, the Potency is 16.4 µM (active). Regarding `CCCNC(=O)COc1coc(CN2CCN(Cc3ccccc3)CC2)cc1=O`, the “activity change, negative = growth inhibition” value was 11.7%. Consider `CCc1noc(C)c1C(=O)N1CCN(S(=O)(=O)c2cccc(C(F)(F)F)c2)CC1`, for which the “activity change, negative = growth inhibition” value was -1.34%. With `CC(Oc1ccccc1F)C(=O)NN` (stereo unspecified), the “activity change, negative = growth inhibition” value is -2.53%. `COC(=O)CN(c1cccc(C(C)=O)c1)S(C)(=O)=O`: the “activity change, negative = growth inhibition” value is -7.62%.

`CC(C)CNC(=S)NNC(=O)c1ccccc1OC(F)F`: the “activity change, negative = growth inhibition” value was -12.1%. With `COc1cnc(-c2ccccn2)nc1Oc1ccc(C(C)(C)C)cc1`, the Potency was 4.61 µM (active). Regarding `Cc1[nH]c(=O)c(C(=O)/C=C/c2ccccc2)c2c1CCCC2`, the Potency was 5.8 µM (active).

With `COc1ccc(OCC(=O)OCC(=O)Nc2ccc(S(=O)(=O)N3CCCCC3)cc2)cc1`, the “activity change, negative = growth inhibition” value is 3.34%. With `COc1cc(OC)cc(C(=O)Nc2ccc3nc(Nc4cccc(C(F)(F)F)c4)cc(C)c3c2)c1`, the Potency was 5.8 µM (active). As for `O=[N+]([O-])c1ccc(NCCCO)c(C(F)(F)F)c1`, the “activity change, negative = growth inhibition” value is -14.2%. With `COc1ccc(-c2cn3c(C)c(C(=O)Nc4cc(C)cc(C)c4)sc3n2)cc1`, the Potency was 16.4 µM (active). Take `Cc1noc(COc2ccccc2OCc2onc(C)c2Cl)c1Cl`: the “activity change, negative = growth inhibition” value is -14.2%. For `CC1(C)C=C2[C@H]3CC[C@@H]4[C@@]5(C)CCC(=O)C(C)(C)[C@@H]5CC[C@@]4(C)[C@]3(C)CC[C@@]2(C(=O)O)CC1`, the Potency is 8.2 µM (active).
